Experimental data from publication PMC11006913.
Positions count from the first letter of the chain named.

How the values were obtained:
Assay in all cases: PBM; 200 nM protein, PBS
Conditions in all cases: dsDNA, one strand shown
[1] = target: HOXB4 (Homo sapiens, UniProt P17483 148-234)
[2] = target: T1, VENTX (Homo sapiens, UniProt O95231 78-163, R121Q)
T1 sequence: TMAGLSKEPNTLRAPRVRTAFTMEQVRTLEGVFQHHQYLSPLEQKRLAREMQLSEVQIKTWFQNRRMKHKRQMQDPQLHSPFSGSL

[3] = target: HOXA4 (Homo sapiens, UniProt Q00056 201-287, W262R)
Sequence of HOXA4 (Homo sapiens, UniProt Q00056 201-287, W262R) (Q00056 201-287 W262R): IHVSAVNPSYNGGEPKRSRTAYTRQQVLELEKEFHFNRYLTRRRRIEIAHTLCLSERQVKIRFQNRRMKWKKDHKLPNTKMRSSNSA

[4] = target: HOXA7 (Homo sapiens, UniProt P31268 116-202)
Sequence of HOXA7 (Homo sapiens, UniProt P31268 116-202) (P31268 116-202): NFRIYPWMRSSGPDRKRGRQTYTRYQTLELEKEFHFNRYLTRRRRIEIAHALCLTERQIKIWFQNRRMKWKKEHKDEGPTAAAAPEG

[5] = target: T2, VENTX (Homo sapiens, UniProt O95231 78-163, Y115F)
T2 sequence: T1 sequence with Y38F, Q44R

[6] = target: HOXB6 (Homo sapiens, UniProt P17509 132-218, K202E)
Sequence of HOXB6 (Homo sapiens, UniProt P17509 132-218, K202E) (P17509 132-218 K202E): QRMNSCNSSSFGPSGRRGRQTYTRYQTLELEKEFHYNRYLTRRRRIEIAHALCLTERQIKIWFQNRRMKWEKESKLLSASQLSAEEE

[7] = target: HOXA2 (Homo sapiens, UniProt O43364 129-215, R185T)
Sequence of HOXA2 (Homo sapiens, UniProt O43364 129-215, R185T) (O43364 129-215 R185T): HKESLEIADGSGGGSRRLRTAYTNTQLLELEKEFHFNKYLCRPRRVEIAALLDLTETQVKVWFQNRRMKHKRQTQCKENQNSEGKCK

[8] = target: HOXA4 (Homo sapiens, UniProt Q00056 201-287, R217L)
Sequence of HOXA4 (Homo sapiens, UniProt Q00056 201-287, R217L) (Q00056 201-287 R217L): as the sequence (Q00056 201-287 W262R) above, with R17L, R62W counted along it

[9] = target: HOXB4 (Homo sapiens, UniProt P17483 148-234, V174I)
Sequence of HOXB4 (Homo sapiens, UniProt P17483 148-234, V174I) (P17483 148-234 V174I): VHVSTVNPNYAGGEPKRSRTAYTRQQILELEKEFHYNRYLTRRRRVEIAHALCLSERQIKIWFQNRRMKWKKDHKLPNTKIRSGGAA

[10] = target: HOXA2 (Homo sapiens, UniProt O43364 129-215, R185K)
Sequence of HOXA2 (Homo sapiens, UniProt O43364 129-215, R185K) (O43364 129-215 R185K): as the sequence (O43364 129-215 R185T) above, with T57K counted along it

[11] = target: HOXA4 (Homo sapiens, UniProt Q00056 201-287)
Sequence of HOXA4 (Homo sapiens, UniProt Q00056 201-287) (Q00056 201-287): as the sequence (Q00056 201-287 W262R) above, with R62W counted along it

[12] = target: VAX1 (Homo sapiens, UniProt Q5SQQ9 86-172)
Sequence of VAX1 (Homo sapiens, UniProt Q5SQQ9 86-172) (Q5SQQ9 86-172): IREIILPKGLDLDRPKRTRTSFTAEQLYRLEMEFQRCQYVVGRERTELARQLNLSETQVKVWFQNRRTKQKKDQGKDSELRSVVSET

[13] = target: VAX1 (Homo sapiens, UniProt Q5SQQ9 86-172, T142I)
Sequence of VAX1 (Homo sapiens, UniProt Q5SQQ9 86-172, T142I) (Q5SQQ9 86-172 T142I): as the sequence (Q5SQQ9 86-172) above, with T57I counted along it

[14] = target: HOXA2 (Homo sapiens, UniProt O43364 129-215, Y150S)
Sequence of HOXA2 (Homo sapiens, UniProt O43364 129-215, Y150S) (O43364 129-215 Y150S): as the sequence (O43364 129-215 R185T) above, with Y22S, T57R counted along it

[15] = target: HOXA7 (Homo sapiens, UniProt P31268 116-202, W177C)
Sequence of HOXA7 (Homo sapiens, UniProt P31268 116-202, W177C) (P31268 116-202 W177C): as the sequence (P31268 116-202) above, with W62C counted along it

[16] = target: HOXA4 (Homo sapiens, UniProt Q00056 201-287, W262F)
Sequence of HOXA4 (Homo sapiens, UniProt Q00056 201-287, W262F) (Q00056 201-287 W262F): as the sequence (Q00056 201-287 W262R) above, with R62F counted along it

[17] = target: HOXA2 (Homo sapiens, UniProt O43364 129-215)
Sequence of HOXA2 (Homo sapiens, UniProt O43364 129-215) (O43364 129-215): as the sequence (O43364 129-215 R185T) above, with T57R counted along it

[18] = target: VAX1 (Homo sapiens, UniProt Q5SQQ9 86-172, K157R)
Sequence of VAX1 (Homo sapiens, UniProt Q5SQQ9 86-172, K157R) (Q5SQQ9 86-172 K157R): as the sequence (Q5SQQ9 86-172) above, with K72R counted along it

[19] = target: HOXB6 (Homo sapiens, UniProt P17509 132-218)
Sequence of HOXB6 (Homo sapiens, UniProt P17509 132-218) (P17509 132-218): as the sequence (P17509 132-218 K202E) above, with E71K counted along it

[20] = target: T3, VENTX (Homo sapiens, UniProt O95231 78-163)
T3 sequence: T1 sequence with Q44R

Sequence of HOXB4 (Homo sapiens, UniProt P17483 148-234) (P17483 148-234): as the sequence (P17483 148-234 V174I) above, with I27V counted along it

| Sequence | binding signal [1] | binding signal [2] | binding signal [3] | binding signal [4] | binding signal [5] | binding signal [6] | binding signal [7] | binding signal [8] | binding signal [9] | binding signal [10] | binding signal [11] | binding signal [12] | binding signal [13] | binding signal [14] | binding signal [15] | binding signal [16] | binding signal [17] | binding signal [18] | binding signal [19] | binding signal [20] |
| --- | --- | --- | --- | --- | --- | --- | --- | --- | --- | --- | --- | --- | --- | --- | --- | --- | --- | --- | --- | --- |
| CTTAATGA | 13.3 upbm affinity estimate (log intensity, higher = more binding, comparable within an allelic series) | 11.8 upbm affinity estimate (log intensity, higher = more binding, comparable within an allelic series) | 10.7 upbm affinity estimate (log intensity, higher = more binding, comparable within an allelic series) | 11.3 upbm affinity estimate (log intensity, higher = more binding, comparable within an allelic series) | 11.7 upbm affinity estimate (log intensity, higher = more binding, comparable within an allelic series) | 9.94 upbm affinity estimate (log intensity, higher = more binding, comparable within an allelic series) | 12.8 upbm affinity estimate (log intensity, higher = more binding, comparable within an allelic series) | 12.5 upbm affinity estimate (log intensity, higher = more binding, comparable within an allelic series) | 13.9 upbm affinity estimate (log intensity, higher = more binding, comparable within an allelic series) | 13.4 upbm affinity estimate (log intensity, higher = more binding, comparable within an allelic series) | 14 upbm affinity estimate (log intensity, higher = more binding, comparable within an allelic series) | 13.3 upbm affinity estimate (log intensity, higher = more binding, comparable within an allelic series) | 13.1 upbm affinity estimate (log intensity, higher = more binding, comparable within an allelic series) | 10.8 upbm affinity estimate (log intensity, higher = more binding, comparable within an allelic series) | 8.84 upbm affinity estimate (log intensity, higher = more binding, comparable within an allelic series) | 12.1 upbm affinity estimate (log intensity, higher = more binding, comparable within an allelic series) | 12.7 upbm affinity estimate (log intensity, higher = more binding, comparable within an allelic series) | 13.1 upbm affinity estimate (log intensity, higher = more binding, comparable within an allelic series) | 11.6 upbm affinity estimate (log intensity, higher = more binding, comparable within an allelic series) | – |
| ATCATTAG | 13.5 upbm affinity estimate (log intensity, higher = more binding, comparable within an allelic series) | 11.7 upbm affinity estimate (log intensity, higher = more binding, comparable within an allelic series) | 10.6 upbm affinity estimate (log intensity, higher = more binding, comparable within an allelic series) | – | 11.8 upbm affinity estimate (log intensity, higher = more binding, comparable within an allelic series) | – | 12.9 upbm affinity estimate (log intensity, higher = more binding, comparable within an allelic series) | 12.3 upbm affinity estimate (log intensity, higher = more binding, comparable within an allelic series) | 14.2 upbm affinity estimate (log intensity, higher = more binding, comparable within an allelic series) | 13.6 upbm affinity estimate (log intensity, higher = more binding, comparable within an allelic series) | 14.1 upbm affinity estimate (log intensity, higher = more binding, comparable within an allelic series) | 13.2 upbm affinity estimate (log intensity, higher = more binding, comparable within an allelic series) | 13.1 upbm affinity estimate (log intensity, higher = more binding, comparable within an allelic series) | 10.9 upbm affinity estimate (log intensity, higher = more binding, comparable within an allelic series) | – | 12 upbm affinity estimate (log intensity, higher = more binding, comparable within an allelic series) | 12.7 upbm affinity estimate (log intensity, higher = more binding, comparable within an allelic series) | 13.1 upbm affinity estimate (log intensity, higher = more binding, comparable within an allelic series) | – | 12.5 upbm affinity estimate (log intensity, higher = more binding, comparable within an allelic series) |
